From PubChem BioAssay AID777 (Sanford-Burnham Center for Chemical Genomics, 2007)
Screen size: about 96,000 compounds; about 19,000 (20%) were called active.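 The calls were made as follows: active = blocking of liver enzyme CYP2C9 beyond about 50% at 5 µM (limit read from the data); inactive = the rest.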 Only a sample is shown.

target: Cytochrome P450 2C9 (Homo sapiens) (UniProt P11712); test: blockers of cytochrome P450 2C9 activity – biochemical, luminescence, ADME assay, primary screen (AID 777); details: CYP2C9 Supersomes, luciferin-H conversion, at 5 µM, stronger effect = higher value
Sequence (P11712 whole entry, looked up): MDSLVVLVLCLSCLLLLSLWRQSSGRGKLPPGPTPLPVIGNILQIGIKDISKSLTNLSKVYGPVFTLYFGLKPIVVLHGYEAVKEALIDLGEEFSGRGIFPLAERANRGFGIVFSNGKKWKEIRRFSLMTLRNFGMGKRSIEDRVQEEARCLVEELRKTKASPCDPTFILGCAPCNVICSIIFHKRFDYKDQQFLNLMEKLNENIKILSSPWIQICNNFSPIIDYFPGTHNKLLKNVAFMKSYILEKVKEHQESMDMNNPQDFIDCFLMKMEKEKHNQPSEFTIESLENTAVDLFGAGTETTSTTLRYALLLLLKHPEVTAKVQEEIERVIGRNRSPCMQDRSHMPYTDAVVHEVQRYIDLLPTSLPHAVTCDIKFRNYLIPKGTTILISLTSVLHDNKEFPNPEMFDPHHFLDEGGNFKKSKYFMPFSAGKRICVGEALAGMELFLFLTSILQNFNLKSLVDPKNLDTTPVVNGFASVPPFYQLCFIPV

SMILES | inhibition
COc1ccc(-c2nn(-c3ccccc3)cc2C(=O)Nc2nc(CC(C)=O)ns2)cc1 | 10.8% (inactive)
O=C(Nc1ccccc1)OCc1cc(-c2ccc(Cl)cc2)on1 | 16.9% (inactive)
CNC(=S)N1N=C(c2ccccc2)CC1c1ccc(Br)cc1 (stereo not given) | 69.6% (active)
COc1ccc(S(=O)(=O)Nc2ccc3oc(C)c(C(C)=O)c3c2)cc1 | 67.2% (active)
COc1cccc(-n2cc3c(c2-c2ccccc2)c(=O)n(C)c(=O)n3C)c1 | 64.6% (active)
CCC(=O)N1CCN=C1SCc1ccc(F)cc1 | 11% (inactive)
CC(C)(C)C(=O)Nc1ccc(C(=O)N/N=C/c2ccccc2OC(=O)c2ccc(Cl)cc2Cl)cc1 | 21.5% (inactive)
CC(=O)Nc1nc(C)c(Cc2ccccc2)c(=O)[nH]1 | -0.9% (inactive)
Cc1nn2c3ccccc3nc2n(C)c1=O | -5.7% (inactive)
CCOC(=O)c1cccc(NC(=O)CCn2nnc3ccccc32)c1 | 53.3% (active)
CC(C)(C)NC(=O)NC(=O)COC(=O)CCC1CCCCC1 | 11.7% (inactive)
COc1ccc(C(=S)Nc2ccccc2)cc1 | 15% (inactive)
Cc1ccc(CNC(=O)C2CC(c3ccccc3[N+](=O)[O-])=NO2)o1 (stereo not given) | -18.8% (inactive)
CC(C)c1nc2ccc(C(=O)O)cc2[nH]1 | 5.8% (inactive)
CCCn1c(C)cc(C(=O)COC(=O)c2c(C)nn(-c3ccccc3)c2C)c1C | -31.1% (inactive)
CCCOc1cccc(C(=O)Nc2nnn(CCC)n2)c1 | 38.6% (inactive)
Cc1nc2ccccc2cc1OCc1ccc(F)cc1 | 47.1% (inactive)
Cc1cc(C(C)(C)C)oc1C(=O)N(CC(=O)NC1CCCC1)Cc1ccc(Cl)cc1 | -11.5% (inactive)
COc1ccccc1NC(=O)COc1ccc(C(=O)OCC(=O)N(C(C)C)C(C)C)cc1OC | 37.6% (inactive)
COc1ccc(N2C(=O)CN=C2Nc2cccc(C)c2C)cc1OC | 10.9% (inactive)
CCCOc1ccc2c3c(c(=O)oc2c1OCCC)CCC3 | -0.6% (inactive)
CCC(C)OC(=O)C(C)Oc1ccc(-c2ccccc2)cc1 (stereo not given) | 79.9% (active)
CCOC(=O)c1c(-c2cccc(C)c2)csc1NC(=O)c1c(-c2ccccc2)noc1C | 26.8% (inactive)
O=C(OCc1cc2ccccc2[nH]c1=O)c1cccnc1 | 12.7% (inactive)
O/N=C(\c1ccc2c(c1)OCCO2)C1CCCCC1 | 35.2% (inactive)
Cc1cc(C)cc(NS(=O)(=O)c2ccc(Oc3ncc(C(F)(F)F)cc3Cl)cc2)c1 | 47.2% (inactive)
O=C(c1ccco1)N1CCN(C(=O)C2CC(c3ccc(Cl)c(Cl)c3)=NO2)CC1 (stereo not given) | 43.9% (inactive)
COc1ccc(N2CCN(CCNC(=O)c3nnc(Cc4c(F)cccc4Cl)o3)CC2)cc1 | 66.3% (active)
Cc1ccc(N(NC(=O)C(C)(C)O)C(=O)c2ccccc2)cc1C | 2.5% (inactive)
CCOc1ccc(C2C(C(=O)O)c3ccccc3C(=O)N2CCN2CCOCC2)cc1 (stereo not given) | -15.8% (inactive)
